In all, about 220,000 compounds went through this assay and about 10 (0.005%) were called active. The calls are words filed in the database; no cut-off is given here. The entries come from a sample that favours actives as a whole.

The text below walks through data of ChEMBL document CHEMBL1201862, “PubChem BioAssay data set” (2004).

A short description of this experiment: enhancers of HSV replication in host cells, fold increase, host cell viability (AID 1956). The class given is functional.
Take `N#C/C(=C/c1ccc(N2CCOCC2)o1)C(=O)NC1CCCCC1`: the Conc @ Max Fold Incr was 25 µM (active).
